UBC9 SUMO inh = inhibitors of in vitro SUMOylation cascade, primary screen, biochemical, HTRF, uHTS | SUMO-conjugating enzyme UBC9 (Homo sapiens), P63279 | AID 2006, 2009 | inhibition, % at 35 µM | 0.36% of 290,000 active | HTRF SUMOylation assay, SAE1/SAE2 + UBC9; in the data active = inhibition above about 50%, passing the limit was not always enough; inconclusive = no clear call, values can overlap the other calls
Target sequence (P63279 whole entry, looked up): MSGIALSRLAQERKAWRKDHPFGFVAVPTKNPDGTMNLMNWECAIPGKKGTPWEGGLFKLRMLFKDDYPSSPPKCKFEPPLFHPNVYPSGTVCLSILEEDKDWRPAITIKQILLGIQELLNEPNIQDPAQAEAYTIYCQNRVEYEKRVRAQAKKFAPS
Cardio protect = cardioprotection against H2O2-induced cell death, primary screen, uHTS, H9c2 cells, ATPLite luminescence; 0.63% of 360,000 active; AID 588492, 2011; protection from H2O2 cell death, % at 20 µM; H9c2 cardiomyocytes, H2O2 injury protection, 2 h;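 active = compounds giving at least 50% protection of heart cells from peroxide-induced death in the single-dose screen, raw or plate-pattern-corrected value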;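 also: 0% = DMSO wells with peroxide and 100% = DMSO wells without peroxide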
ALR inh = inhibitors of human ALR sulfhydryl oxidase, primary screen, biochemical, H2O2 detection, HRP-luminol luminescence, single point; 3.8% of 290,000 active; purified ALR, DTT oxidation; inhibition, % (concentration not given with the values); FAD-linked sulfhydryl oxidase ALR (Homo sapiens), P55789;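 active = mean replicate inhibition above about 79%, with every replicate also reaching it, limit read from the data; inconclusive = only one of the two criteria met; inactive = mean below limit and not every replicate reaching it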
Target sequence (P55789 whole entry, looked up): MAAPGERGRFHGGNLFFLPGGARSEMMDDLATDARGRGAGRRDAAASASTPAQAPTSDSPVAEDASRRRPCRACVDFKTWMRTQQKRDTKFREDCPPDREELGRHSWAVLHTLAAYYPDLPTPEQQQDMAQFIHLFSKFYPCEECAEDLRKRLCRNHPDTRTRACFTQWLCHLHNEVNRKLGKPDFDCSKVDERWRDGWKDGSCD
NTR1 ag = agonists of human NTR1, primary screen, imaging, U2OS cells, beta-arrestin-GFP, high content; AID 493036, 2011; 0.17% of 330,000 active; activation, % at 20 µM; Neurotensin receptor type 1 (Homo sapiens), P30989; NTR1-U2OS beta-arrestin-GFP spot imaging, agonist mode;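 active = activation at or above 40% of the spot to cytoplasm intensity ratio, with at least 20 cells analyzed; inconclusive = wells under 20 cells, flagged as cytotoxic or low count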;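 also: 0% = DMSO without peptide and 100% = 100 nM NTR1 peptide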
Numbers without * were called inactive; ? = inconclusive; . = no result shown. Only some compounds are listed: those with a hit (about 3.9% of all), similar ones and a draw of the others.

SMILES	UBC9 SUMO inh	Cardio protect	ALR inh	NTR1 ag
COc1ccc(CNC(=O)c2cccc3c2C(=O)N(CC2CCCO2)C3)cc1 (stereo not given)	-4	2	88*	6
CC(=O)Nc1cc(C)nn1-c1nc2ccccc2s1	14	52*	-2	2
CN1CCN(CC(=O)Nc2ccc(OC(F)(F)F)cc2)CC1	4	-1	-6	1
Cc1cccc(-c2n[nH]c(=S)n2/N=C/C=C/c2ccco2)c1	.	2	97*	0
Cc1ccc2c(c1)C1C=CCC1C(C(=O)O)N2 (stereo not given)	60*	.	0	.
COc1ccc(CSc2nc(C)[nH]c2[N+](=O)[O-])cc1[N+](=O)[O-]	-1	4	100*	0
COc1ccc(-c2nnc3sc(-c4ccccn4)nn23)cc1	19	.	-11	2
CCOC(=O)C1(Cc2cccc(OC)c2)CCCN(C(=O)CCc2cccnc2)C1 (stereo not given)	12	5	-6	0
COc1ccc(Nc2cc(C)c3ccccc3n2)cc1	-2	-9	.	9
C/C(=N\Nc1ccc([N+](=O)[O-])cc1)c1ccc(N)cc1	2	2	98*	.
O=c1[nH]c2ccccc2n1CCCSc1cnc2ccccc2n1	-2	-14	-1	4
O=C(CCNS(=O)(=O)c1cccs1)N1CCN(c2cccc(C(F)(F)F)c2)CC1	.	-10	.	3
COc1ccc(/C=N/NC(=O)c2ccccc2O)cc1Cn1cc(Cl)cn1	8	10	80*	2
Cc1nnc(SCC(=O)Nc2ccc(OC(F)F)c(Cl)c2)n(N)c1=O	.	-7	99*	3
CC1=CC(C)C(/C=N/N=C(N)N)C(C)C1 (stereo not given)	-1	9	-13	1
CN(C)c1ccc(/C=C/c2ccc3ccccc3[n+]2C)cc1	-79	-15	98*	4
N#CNC(=Nc1ccccc1F)SCc1ccc(C(=O)O)cc1	21	2	99*	0
COc1ccc(N2C(=S)NC3N2C(=S)NC3(C)c2ccccc2)cc1 (stereo not given)	12	-1	98*	-1
COc1c(/C=N/NC(=O)c2ccccc2O)c(CCN(C)C(C)=O)cc2c1OCO2	23	-8	6	2
Cc1nn(-c2ccccc2)c(C)c1/C=N/NC(=O)c1cc(C(C)(C)C)[nH]n1	-6	54*	7	2
c1ccc(-c2nc(CSc3n[nH]c(-c4cccs4)n3)cs2)cc1	-15	-1	98*	8
O=C(NC1(O)C(=O)c2ccccc2C1=O)c1ccc(C(F)(F)F)cc1	90*	4	36	0
Cc1cc2oc(=O)cc(-c3cc4ccccc4o3)c2cc1O	.	1	.	3
C[C@@H]1O[C@@H](O[C@@H]2C(=O)c3c(O)cc(O)cc3O[C@H]2c2ccc(O)c(O)c2)[C@H](O)[C@H](O)[C@H]1O	.	5	99*	3
CC(=O)c1c(C)[nH]c(C(=O)NCCc2ccccc2)c1C	18	-5	100*	-3
SMILES	UBC9 SUMO inh	Cardio protect	ALR inh	NTR1 ag
CCCc1cc(=O)oc2cc(OC(=O)CN3C(=O)NC4(CCCC4)C3=O)ccc12	.	61*	18	-1
CC(C)[C@H](NC(=O)N1CC(=O)Nc2ccccc21)C(=O)Nc1nccs1	10	1	91*	0
O=S(=O)(c1ccc(Cl)c(NC(=S)N/N=C/c2c(F)cccc2F)c1)N1CCOCC1	0	-10	-2	4
CCCCN1CC(COCc2ccccc2)Oc2cccc(OCCN3C(=O)[C@@H]4[C@H](C3=O)C3C=C[C@H]4C3)c2S1(=O)=O (stereo not given in full)	.	71*	.	.
COc1ccc(C(=O)NC(=S)NNC(=O)c2ccc(O)cc2)cc1[N+](=O)[O-]	7	1	97*	-1
N#C/C(=C\c1ccc(-c2ccccc2)o1)C(=O)Nn1cnnc1	6	-2	98*	-1
Oc1ccc(Cl)cc1Nc1nc(NCC2CCCO2)c2ccccc2n1 (stereo not given)	.	-7	10	12
CCOC(=O)Cn1c(C(C)=O)nc2ccccc21	-9	-2	-2	5
Cc1ccccc1OCc1n[nH]c(=S)n1-c1cccc(Cl)c1	-14	1	.	-1
CC1CCN(S(=O)(=O)c2cccc(-c3csc(-c4cccnc4)n3)c2)CC1	-21	-2	-24	13
OCCOCCN1CCN(C2=Nc3ccccc3Sc3ccccc32)CC1	-10	3	4	-1
O=C(O)CCc1ccc(-c2cccs2)n1NC(=O)c1ccccc1Br	-2	-2	99*	3
c1ccc(-n2cnc3cc(NCc4cccs4)ccc32)cc1	22	-5	97*	3
Cc1cc(Nc2ccccc2)n(CCO)n1	20	4	99*	0
N#C/C(=C\c1ccncc1)C(=O)Nc1ccc(C(=O)O)cc1	-1	3	95*	0
Cc1ccsc1-c1n[nH]c(=S)n1CC(C)C	6	1	94*	0
O=[N+]([O-])c1cc([N+](=O)[O-])c2nonc2c1Nc1ccccc1O	28	-20	99*	-2
Oc1c(Br)cc(/C=N/NC(=S)NCc2ccco2)cc1Br	15	5	89*	2
Nc1nc(-c2ccc3c(c2)NC(=O)CO3)cs1	18	5	?	1
Cc1[nH]c2ccccc2c1C(=O)COC(=O)c1ccc([N+](=O)[O-])s1	-2	-23	-42	16
CCN(CCCNC(=O)C1CCN(S(=O)(=O)c2c(C)[nH]c(=O)[nH]c2=O)CC1)c1cccc(C)c1	10	7	.	-1
CCOc1cc(C2CC(=O)NC(SCC)=C2C#N)ccc1O (stereo not given)	-11	-12	.	1
Cc1cccc(OCC(=O)Nc2ccc(S(=O)(=O)Nc3ccccn3)cc2)c1	11	-7	-4	2
Nc1cc(=O)[nH]c(SCc2csc(-c3ccccc3)n2)n1	-7	-6	99*	2
O=C(COC(=O)c1cccc(S(=O)(=O)N2CCOCC2)c1)Nc1ncc(C(F)(F)F)cc1Cl	-1	-1	-2	2
SMILES	UBC9 SUMO inh	Cardio protect	ALR inh	NTR1 ag
CC(=O)N1CC(=O)N=C1SCC(=O)Nc1nc(-c2ccccc2)c(-c2ccccc2)s1	-31	0	99*	5
O=C(COc1cccc(C(F)(F)F)c1)N1CCN(c2ccc(O)cc2)CC1	4	-10	.	2
Nc1cc(=O)[nH]n1C1CCN(c2ccccc2)CC1	4	0	94*	-2
Cc1ccc(C)c(NC(=O)COC(=O)CC2CC3CCC2C3)c1 (stereo not given)	.	-6	1	2
CC(NS(=O)(=O)c1ccc(Br)cc1)C(=O)NCCc1ccccc1 (stereo not given)	14	-1	-1	-1
COc1ccc(-n2nc(C(=O)NCC(=O)N(C)Cc3ccccc3)c3ccccc3c2=O)cc1	2	0	1	2
O=C(CCc1nc2ccccc2c(=O)[nH]1)Nc1cc(Cl)ccc1N1CCCCC1	.	19	-3	6
O=C(CSc1nc2nn(-c3ccccc3)c(=O)c-2c2n1CCCCC2)c1ccc(O)c(O)c1	.	100*	92*	4

High-throughput results from PubChem BioAssay.
